Records with an inconclusive call do not appear. Where a call stands in place of a potency, no number is given. A number with no mark means an inactive call. Activity calls are given as the source filed them. The call rests on the fitted dose curve; in most records, active means well fitted curve in the direction sought with a large enough effect; inconclusive means small, poorly fitted or top-dose-only effect, or another doubt; inactive means no such curve, though single readings can be large; an effect the other way counts as inactive or inconclusive.
Assays:
[1] = test system: HEK293; assay: Cytotoxic Profiling of Annotated Libraries Using Quantitative High-Throughput Screening (AID 1296008); conditions: Five cell lines viability, CellTiter-Glo ATP luminescence, 48-72 h; max response: hits give low values; further: nearly all actives have a fitted effect of over 60% in size
Method in brief: (§1)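 Cytotoxicity was measured as CellTiter-Glo ATP luminescence, read after 10 min at room temperature. Compound treatment of the cells lasted 48 or 72 hr at 37 degrees Celsius in a qHTS format.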

[2] = test system: NIH3T3; assay: as above; conditions: Five cell lines viability, CellTiter-Glo ATP luminescence, 48-72 h; max response: hits give low values
Method in brief: as §1

[3] = test system: Es-2; assay: Primary qHTS to identify gynecologic anti-cancer compounds using libraries of approved drugs and bioactive compounds (AID 1345084); conditions: Gynecologic cancer cell panel viability, ATPlite luminescence, 48 h; series mostly up to 57.5 µM; further: nearly all actives have a fitted effect of over 55% in size
Method in brief: (§2)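 Measured: luminescence after ATPlite addition (15 min, RT). Exposure: 48 h, 37 C, 5% CO2.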

[4] = test system: HeLa; assay: as above; conditions: Gynecologic cancer cell panel viability, ATPlite luminescence, 48 h; series mostly up to 57.5 µM
Method in brief: as §2

[5] = test system: PA-1; assay: as above; conditions: Gynecologic cancer cell panel viability, ATPlite luminescence, 48 h; series mostly up to 57.5 µM
Method in brief: as §2

[6] = test system: C33A; assay: as above; conditions: Gynecologic cancer cell panel viability, ATPlite luminescence, 48 h; series mostly up to 57.5 µM
Method in brief: as §2

[7] = test system: CAOV3; assay: as above; conditions: Gynecologic cancer cell panel viability, ATPlite luminescence, 48 h; series mostly up to 57.5 µM
Method in brief: as §2

[8] = test system: CASKI; assay: as above; conditions: Gynecologic cancer cell panel viability, ATPlite luminescence, 48 h; series mostly up to 57.5 µM
Method in brief: as §2

[9] = test system: Hek293T; assay: as above; conditions: Gynecologic cancer cell panel viability, ATPlite luminescence, 48 h, control line for the selectivity index; series mostly up to 57.5 µM
Method in brief: as §2

[10] = test system: JEG-3; assay: as above; conditions: Gynecologic cancer cell panel viability, ATPlite luminescence, 48 h; series mostly up to 57.5 µM
Method in brief: as §2

[11] = test system: OV90; assay: as above; conditions: Gynecologic cancer cell panel viability, ATPlite luminescence, 48 h; series mostly up to 57.5 µM
Method in brief: as §2

[12] = test system: SKOV3; assay: as above; conditions: Gynecologic cancer cell panel viability, ATPlite luminescence, 48 h; series mostly up to 57.5 µM
Method in brief: as §2
Potency means the concentration at half of the fitted maximal effect.

C=C(C)C(=O)O[C@H]1C[C@@](C)(O)C2(O)CCC(C)(/C=C3/OC(=O)C(COC)=C31)O2 (some centres not stated)
Potency [1]: 3.21 µM (active)
Potency [2]: 10.1 µM (active)
Potency [3]: 11.2 µM (active)
Potency [4]: inactive
Potency [5]: 10 µM (active)

CN(C)Cc1ccc(-c2cnn3c(-c4cccc(NC(=O)c5cccc(C(F)(F)F)c5)c4)ccnc23)cc1
Potency [1]: 7.31 µM (active)
Potency [2]: 16.4 µM (active)
Potency [3]: inactive
Potency [4]: inactive
Potency [5]: inactive

C=C1C(=O)OC2/C=C(\C)CC3C=C(CC/C=C(\C)CCC12)C(=O)O3 (configuration not stated)
Potency [1]: 11.4 µM (active)
Potency [6]: inactive
Potency [7]: inactive
Potency [8]: inactive
Potency [3]: inactive
Potency [4]: inactive
Potency [9]: inactive
Potency [10]: inactive
Potency [5]: inactive

Cn1ncc(Cl)c1-c1cc(C(=O)NC(CN)Cc2ccc(F)c(F)c2)oc1Cl (configuration not stated)
Potency [1]: 0.231 µM (active)
Potency [6]: 3.16 µM (active)
Potency [3]: inactive
Potency [4]: inactive
Potency [9]: 0.794 µM (active)

N#Cc1cnc2c(Cl)cc(NCc3cn(CCN4CCCCCC4)nn3)cc2c1Nc1ccc(F)c(Cl)c1
Potency [1]: 18.4 µM (active)
Potency [6]: inactive
Potency [7]: inactive
Potency [8]: inactive
Potency [3]: inactive
Potency [4]: inactive
Potency [9]: inactive
Potency [10]: inactive

CCCc1cc(C)[nH]c(=O)c1CNC(=O)c1cc(-c2ccc(N3CCN(C(C)C)CC3)nc2)cc2c1cnn2C(C)C
Potency [1]: 11.6 µM (active)
Potency [6]: inactive
Potency [8]: inactive
Potency [3]: inactive
Potency [4]: inactive
Potency [9]: inactive

C=CC(=O)N1CCN(C(=O)CNc2cc(-c3ccccc3Cl)c(Cl)cc2OC)CC1
Potency [1]: 18.4 µM (active)
Potency [6]: inactive
Potency [8]: inactive
Potency [3]: inactive
Potency [4]: inactive
Potency [9]: inactive
Potency [10]: inactive
Potency [11]: inactive
Potency [5]: inactive
Potency [12]: inactive

CCC(C(C)O)n1ncn(-c2ccc(N3CCN(c4ccc(OCC5COC(Cn6cncn6)(c6ccc(F)cc6F)C5)cc4)CC3)cc2)c1=O (configuration not stated)
Potency [1]: 5.8 µM (active)
Potency [6]: inactive
Potency [7]: inactive
Potency [8]: inactive
Potency [3]: inactive
Potency [4]: inactive
Potency [10]: inactive
Potency [11]: inactive
Potency [5]: inactive
Potency [12]: inactive

Cc1nc(Nc2cnn(C3CCNCC3)c2)nc2c1N(C)C(=O)c1cc3ccccc3cc1N2C
Potency [1]: 25.9 µM (active)
Potency [6]: inactive
Potency [8]: inactive
Potency [3]: inactive
Potency [9]: inactive
Potency [10]: inactive
Potency [11]: inactive
Potency [5]: inactive

CC(OC1OCCN(Cc2n[nH]c(=O)[nH]2)C1c1ccc(F)cc1)c1cc(C(F)(F)F)cc(C(F)(F)F)c1 (configuration not stated)
Potency [1]: 11.6 µM (active)
Potency [6]: inactive
Potency [7]: inactive
Potency [8]: inactive
Potency [3]: inactive
Potency [4]: inactive
Potency [9]: inactive
Potency [10]: inactive
Potency [11]: inactive
Potency [5]: inactive
Potency [12]: inactive

C[C@H](Oc1cc(-c2cnn(C3CCNCC3)c2)cnc1N)c1c(Cl)ccc(F)c1Cl
Potency [1]: 9.2 µM (active)
Potency [6]: inactive
Potency [8]: inactive
Potency [3]: inactive
Potency [4]: inactive
Potency [9]: inactive
Potency [10]: inactive

O=C(NC1CCN(CCCCC2(C(=O)NCC(F)(F)F)c3ccccc3-c3ccccc32)CC1)c1ccccc1-c1ccc(C(F)(F)F)cc1
Potency [1]: 11.6 µM (active)
Potency [2]: 7.31 µM (active)
Potency [5]: 31.6 µM (active)

O=c1ccc2ccc(OCCCCN3CCN(c4cccc5sccc45)CC3)cc2[nH]1
Potency [1]: 11.6 µM (active)
max response [2]: -13.6%
Potency [4]: inactive
Potency [10]: inactive
Potency [5]: inactive

C/C=C(/C)C(=O)O[C@H]1C=C(CO)C(=O)[C@H](OC(=O)/C(C)=C/CO)[C@H]1C(C)C
Potency [1]: 3.6 µM (active)
Potency [6]: 10 µM (active)

Cc1cc(N2CCOCC2)ccc1Nc1nc(NC2CCCCC2)c2[nH]cnc2n1
Potency [1]: 0.326 µM (active)
Potency [6]: inactive
Potency [7]: inactive
Potency [8]: inactive
Potency [3]: inactive
Potency [4]: inactive
Potency [9]: inactive
Potency [10]: inactive
Potency [11]: inactive

C=C1C(=O)O[C@@H]2[C@H]1CC[C@H](C)C(CCC(=O)O)C2(C)O (some centres not stated)
Potency [1]: 23.1 µM (active)
Potency [6]: inactive
Potency [8]: inactive
Potency [4]: inactive
Potency [12]: inactive

COc1cc2c(cc1OC)CN(C(=O)/C=C/c1c(-c3ccccc3)n(C)c3ncccc13)CC2
Potency [1]: 7.31 µM (active)
Potency [6]: inactive
Potency [8]: inactive
Potency [3]: inactive
Potency [4]: inactive
Potency [10]: inactive
Potency [11]: inactive
Potency [5]: inactive

O=C(NC1(c2ccccc2)CC1)c1c(CN2CCC(N3CCCCC3)CC2)c(-c2cccc(C(F)(F)F)c2)nc2cc(Br)ccc12
Potency [1]: 14.6 µM (active)
Potency [6]: inactive
Potency [8]: inactive
Potency [3]: inactive
Potency [4]: inactive
Potency [10]: inactive
Potency [11]: 17.8 µM (active)
Potency [12]: inactive

CCN1CCN(Cc2ccc(C(=O)Nc3ccc(C)c(Oc4ccc5c(c4)CC(=O)N5)c3)cc2C(F)(F)F)CC1
Potency [1]: 13 µM (active)
Potency [6]: inactive
Potency [7]: inactive
Potency [8]: inactive
Potency [3]: inactive
Potency [4]: inactive
Potency [9]: inactive
Potency [10]: inactive
Potency [11]: inactive

Cc1cc2occ(CN(C)CCN(C)Cc3cn(-c4cccc(C(F)(F)F)c4)c4ccccc34)c(=O)c2cc1C
Potency [1]: 8.2 µM (active)
Potency [6]: 31.6 µM (active)

Fc1ccc(-n2cc(CCCCN3CCC4(CC3)OCc3ccccc34)c3ccccc32)cc1
Potency [1]: 18.4 µM (active)
Potency [2]: 16.4 µM (active)
Potency [8]: inactive
Potency [3]: inactive
Potency [4]: inactive
Potency [9]: inactive
Potency [10]: inactive

— PubChem BioAssay (NCATS)
